Data published in PubChem BioAssay (NCI).
Compounds without any hit were thinned out: in the full panel of roughly 83,000, 20% have a hit.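 Cell lines were cultured in 96-well plates, exposed to a single compound concentration, and assessed for percent growth 48 hours later.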 A number with no mark means an inactive call. Active and inactive are the calls of the source. The calls were made as follows: active = growth percent below 10; inactive = the rest.

Columns and labels:
Assay in all cases: NCI-60 one-dose screen, 48 h (100 = growth as untreated, 0 = no growth, -100 = all killed)
Settings in all cases: 10 µM
NCI-H23 lung = tested on: NCI-H23 lung
NCI-H226 lung = tested on: NCI-H226 lung
NCI-H322M lung = tested on: NCI-H322M lung
HOP-62 NSCLC = tested on: HOP-62 NSCLC
NCI-H460 lung = tested on: NCI-H460 lung
HOP-92 NSCLC = tested on: HOP-92 NSCLC
NCI-H522 lung = tested on: NCI-H522 lung
A549/ATCC NSCLC = tested on: A549/ATCC NSCLC
786-0 renal = tested on: 786-0 renal
COLO 205 colon = tested on: COLO 205 colon

SMILES	growth (NCI-H23 lung)	growth (NCI-H226 lung)	growth (NCI-H322M lung)	growth (HOP-62 NSCLC)	growth (NCI-H460 lung)	growth (HOP-92 NSCLC)	growth (NCI-H522 lung)	growth (A549/ATCC NSCLC)	growth (786-0 renal)	growth (COLO 205 colon)
C(=C\c1nc2ccccc2s1)/c1ccc(N2CCOCC2)s1	78%	89.4%	79.7%	118%	80.7%	93%	64.2%	83.3%	82.5%	94.8%
COc1ccc(-c2nsc3c2NC(=O)CC3c2ccc(Cl)cc2)cc1 (stereo not given)	83.9%	84.4%	83.5%	92.6%	94.8%	73.3%	68.1%	76.6%	84.2%	93.8%
COc1ccc(-c2oncc2-c2cc(OC)c3c(c2)OCO3)cc1	47.7%	77.5%	39%	33.2%	11.5%	-3.69% (active)	3.28% (active)	27.7%	36.6%	15%
CCCC(C)c1ccc(OCCCCCCN2CCNCC2)cc1 (stereo not given)	61.6%	89.3%	58.3%	66.6%	6.72% (active)	25.1%	3.3% (active)	39.7%	-21.1% (active)	-68.3% (active)
Cc1ccc(S(=O)(=O)Oc2ccccc2-c2ccccc2)cc1	47.2%	53.5%	47.9%	42%	9.27% (active)	33%	15%	42.4%	38.4%	8.93% (active)
C/C(=N\NC(N)=S)C(C)(C)O	93.6%	89.2%	104%	104%	104%	88.1%	109%	83.4%	96.3%	119%
Cc1cc(C(C)(C)CC(C)(C)C)ccc1OCCOCC[N+](C)(C)Cc1ccccc1	-20% (active)	-18% (active)	20.6%	-83.5% (active)	-72.2% (active)	-72.5% (active)	-50.1% (active)	36.7%	-19.4% (active)	-81.6% (active)
Cc1ccc([P+](Cc2ccccc2)(c2ccccc2)c2ccccc2)cc1	12.4%	28.3%	16.2%	23.7%	12.4%	-25.3% (active)	-21.6% (active)	18.1%	21.3%	-68.9% (active)
CCOC(=O)Nc1ccc2c(c1)C(=O)N(CC)c1ccccc1O2	30.1%	14.5%	50%	24.8%	9.56% (active)	33.7%	-39% (active)	19.4%	31.1%	-29.8% (active)
CC(=O)Nc1ccc(Sc2ccc(NC(C)=O)cc2)cc1	94.1%	101%	110%	70.7%	105%	83.1%	75.7%	80%	94%	101%
O=C(CSc1nnc(-c2ccc(Cl)cc2)o1)c1ccccc1	88.7%	96.3%	119%	91.1%	105%	107%	78.6%	73.2%	92.8%	108%
C#CCn1c(-c2cccc(OCCCCl)c2)nc2c1c(=O)n(C)c(=O)n2C	79.5%	62.5%	92.1%	81.4%	93.5%	49.9%	52%	92%	86.5%	96.8%
CCCCOCC(=O)NC(NP(=O)(N(C)C)N(C)C)C(Cl)(Cl)Cl (stereo not given)	101%	109%	127%	81.2%	110%	97.7%	107%	102%	92.5%	109%
Cc1ccc(-c2cc(-c3cccc(Nc4ccnc5cc(Cl)ccc45)c3)nc3nc(N)[nH]c(=O)c23)cc1	100%	96.6%	91.3%	113%	110%	14.6%	21%	102%	94.9%	125%
COc1ccc(-c2nsc3c2NC(=O)CC3c2cccc(Cl)c2)cc1 (stereo not given)	46.9%	75%	36%	27.8%	13.3%	-2.09% (active)	-6.59% (active)	30.2%	46.4%	-40.6% (active)
O=[N+]([O-])c1ccc(-c2nc(-c3ccccc3)c(-c3ccccc3)n2-c2ccccc2)cc1	25.2%	57%	58.5%	38.2%	36.4%	-12.6% (active)	-11.7% (active)	34.6%	57.3%	68.1%
COc1ccc(-c2nnc(SCC(=O)c3ccccc3)o2)cc1	91.2%	97.5%	107%	84.5%	105%	89.2%	83.9%	98.1%	79.4%	107%
CC(=O)Nc1ccc2c(c1)C(N1CC3CCC(CC3)C1)c1ccccc1-2 (stereo not given)	90.7%	85%	115%	96.5%	64.3%	64.2%	108%	85.9%	92.5%	68.6%
C#CCNCCCN1C(=O)c2ccc3c4c(ccc(c24)C1=O)C(=O)N(CCCNCC#C)C3=O	-45% (active)	-48.6% (active)	-94.4% (active)	-67.8% (active)	-78.5% (active)	-26.3% (active)	-78.4% (active)	-72.3% (active)	-56.9% (active)	-86.7% (active)
COC(=O)[C@]12CC[C@@H](C)[C@H](C)[C@@H]1C1=CC[C@@H]3[C@@]4(C)CC(=O)[C@H](O)[C@@](C)(CO)[C@@H]4C(=O)C[C@@]3(C)[C@]1(C)CC2	-14.2% (active)	-5.55% (active)	18.4%	-21.5% (active)	-48.9% (active)	-22.5% (active)	-65.9% (active)	-63.6% (active)	0.121% (active)	-64.6% (active)
